PTEN del growth: growth suppressors of cells with PTEN tumor suppressor deletion. viability, % at 10 µM. 140,000 tested, 1.2% active. HCT116 PTEN-null viability, CellTiter-Glo, 60 h; active compounds read low;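 active means viability at or below a set limit, 4 SD under the median of all tested compounds, cut at about 3.7% in these data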;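 further: PTEN knockout HCT116 line with beta catenin targeted HCT116 as companion control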
p97 inhibitor: human p97 ATPase inhibition; AID 1481; inhibition, % at 8 µM; 220,000 tested, 0.42% active; recombinant p97 ATPase, Kinase-Glo ATP luminescence, 3 h; in the data active means inhibition above about 15%
Target sequence (P55072 whole entry, looked up): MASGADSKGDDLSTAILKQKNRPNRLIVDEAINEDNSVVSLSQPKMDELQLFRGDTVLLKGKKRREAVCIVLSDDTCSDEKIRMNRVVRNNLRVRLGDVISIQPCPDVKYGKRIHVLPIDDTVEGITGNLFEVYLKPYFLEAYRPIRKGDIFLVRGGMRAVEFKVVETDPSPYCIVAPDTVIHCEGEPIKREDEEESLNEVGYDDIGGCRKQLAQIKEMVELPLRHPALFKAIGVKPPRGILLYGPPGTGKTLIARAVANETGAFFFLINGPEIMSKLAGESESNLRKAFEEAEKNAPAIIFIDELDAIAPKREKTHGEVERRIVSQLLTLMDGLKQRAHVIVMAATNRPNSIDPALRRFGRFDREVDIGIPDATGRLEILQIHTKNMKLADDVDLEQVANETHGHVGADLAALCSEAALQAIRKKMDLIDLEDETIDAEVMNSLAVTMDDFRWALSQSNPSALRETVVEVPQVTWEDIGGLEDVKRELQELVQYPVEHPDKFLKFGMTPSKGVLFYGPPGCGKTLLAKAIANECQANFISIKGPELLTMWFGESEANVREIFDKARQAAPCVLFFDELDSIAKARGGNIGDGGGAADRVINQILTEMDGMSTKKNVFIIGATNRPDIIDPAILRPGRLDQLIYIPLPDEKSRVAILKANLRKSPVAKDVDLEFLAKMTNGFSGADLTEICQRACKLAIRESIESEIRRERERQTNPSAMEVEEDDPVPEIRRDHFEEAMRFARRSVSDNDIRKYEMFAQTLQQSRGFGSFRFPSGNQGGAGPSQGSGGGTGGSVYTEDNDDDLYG
ROMK primary: human ROMK K+ channel modulation, primary screen; P48048; Tet-inducible ROMK, thallium flux fluorescence; actives lie on both sides; B-score at 10 µM; 130,000 tested, 2% active; AID 1918;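 active means signal ratio slope over the read window, or its plate-corrected B-score, at least 3 SD from the plate mean, either direction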;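 further: B-score of the F/F0 ratio slope over 7 to 12 s after thallium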
HCT116 bCat-KO: beta-catenin-lacking colon tumor cell growth suppression; HCT116 beta-catenin knockout viability, CellTiter-Glo, 60 h; active compounds read low; viability, % at 10 µM; 140,000 tested, 1.5% active; AID 818;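 active means viability at or under a set limit, the compound median less 4 SD, cut at about 6% in these data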
INS promoter inh: TRM-6 insulin promoter activity inhibition; TRM-6 cells (human fetal islet line), insulin promoter-eGFP reporter, imaging; reporter expression induced with tamoxifen; inhibition, % at 2 µM; 130,000 tested, 0.9% active; AID 1273;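 active means inhibition above the mean plus 3 SD, with well images judged a real hit on visual review, cut at about 60% in these data, passing the limit was not always enough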
L major viab: reduces viability of Leishmania major promastigotes | resazurin fluorescence viability | 200,000 tested, 9% active | inhibition, % at 10 µM | AID 1063; in the data active means inhibition above about 50%;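 further: promastigotes grown with compound for 44 hours at 28 °C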
Numbers stand for hits. Shown are actives, neighbours in structure and some others; about 10% of the full set was active somewhere.

Screening CCC(C)(C)n1nnnc1C(c1cccs1)N1CCCCC1 (centres undefined) returned p97 inhibitor inactive, ROMK primary inactive and L major viab inactive.
Cc1cc(=O)oc2cc(OCC(=O)Nc3cccc(S(=O)(=O)N(C)C)c3)ccc12 was read as PTEN del growth inactive, p97 inhibitor inactive, ROMK primary inactive, HCT116 bCat-KO inactive, INS promoter inh inactive and L major viab 60.
For O=C(NC(C(=O)N/N=C/c1cccnc1)c1n[nH]c(=O)c2ccccc12)c1ccccc1 (centres undefined) the results were p97 inhibitor inactive and ROMK primary inactive.
For O=S(=O)(c1ccc2c(c1)OCCO2)N1CCC(n2cnc3cc(F)ccc32)CC1 the results were PTEN del growth inactive, p97 inhibitor inactive, HCT116 bCat-KO inactive and L major viab 68.7.
For COc1ccc(NC(=O)NCCCN2CCc3ccccc3C2)cc1 the results were PTEN del growth inactive, p97 inhibitor inactive, HCT116 bCat-KO inactive, INS promoter inh inactive and L major viab inactive.
Screening COc1ccc2cc(C(c3nnnn3C3CCCC3)N3CCc4ccccc4C3)c(=O)[nH]c2c1 (centres undefined) returned PTEN del growth inactive, p97 inhibitor inactive, HCT116 bCat-KO inactive and L major viab 82.
Screening COc1ccccc1/C=C\C(=O)NCC(=O)N/N=C/c1ccc(O)cc1O returned p97 inhibitor inactive.
COc1cc(C(=O)O/N=C(\N)c2ccccn2)cc(OC)c1OC was read as p97 inhibitor inactive and ROMK primary inactive.
For CCc1ccc(N(C2C=CS(=O)(=O)C2)S(=O)(=O)c2ccccc2)cc1 (centres undefined) the results were PTEN del growth inactive, p97 inhibitor inactive, ROMK primary inactive, HCT116 bCat-KO inactive, INS promoter inh inactive and L major viab 59.2.
Screening CC(OC(=O)c1cccc(S(=O)(=O)Nc2ccccc2F)c1)C(=O)NCc1ccc2c(c1)OCO2 (centres undefined) returned PTEN del growth inactive, p97 inhibitor inactive, HCT116 bCat-KO inactive, INS promoter inh inactive and L major viab inactive.
CC(=O)N(Cc1ccccc1C)c1cccc(C)c1C was read as p97 inhibitor inactive, ROMK primary inactive, INS promoter inh inactive and L major viab inactive.
`COc1c(Br)cc(C(N)=O)cc1OCc1ccccc1` gave PTEN del growth inactive, p97 inhibitor inactive, HCT116 bCat-KO inactive, INS promoter inh inactive and L major viab inactive.
Screening COc1cc(Br)cc(CNc2ccc(F)c([N+](=O)[O-])c2)c1O returned p97 inhibitor inactive, ROMK primary inactive, INS promoter inh inactive and L major viab inactive.
`Cn1c(=O)c2c(nc(N3CCOCC3)n2C/C=C/c2ccccc2)n(C)c1=O` gave p97 inhibitor inactive and ROMK primary inactive.
Screening Cc1c(CCOC(=O)c2cc([N+](=O)[O-])cc([N+](=O)[O-])c2)sc[n+]1CC(=O)c1ccc(Br)cc1 returned p97 inhibitor inactive, ROMK primary inactive and L major viab 100.
For Clc1ccc(OCCCN2CCCCC2)c(Br)c1 the results were PTEN del growth inactive, p97 inhibitor inactive, ROMK primary inactive, HCT116 bCat-KO inactive, INS promoter inh inactive and L major viab 99.1.
Cc1nn(-c2ccccc2)c(Cl)c1CN(C(=O)CCl)c1ccc(Cl)cc1 was read as PTEN del growth 0.8, p97 inhibitor inactive, ROMK primary inactive, HCT116 bCat-KO 0.8, INS promoter inh inconclusive and L major viab 100.
Screening Cc1ncc(CC(=O)n2cc(C(=O)c3cc(F)ccc3O)cn2)s1 returned PTEN del growth inactive, p97 inhibitor inactive, HCT116 bCat-KO inactive, INS promoter inh inactive and L major viab inactive.
COc1cccc(-c2nn(-c3ccccc3)cc2/C=C\C(=O)c2cccs2)c1 was read as PTEN del growth inactive, p97 inhibitor inactive, HCT116 bCat-KO inactive, INS promoter inh inactive and L major viab 65.
For COc1cc(/C=C(\C#N)C(=O)NCc2ccccc2)ccc1OCc1ccc(C(=O)O)cc1 the results were p97 inhibitor inactive.
c1ccc(-c2nc(NCCCN3CCOCC3)c3ccccc3n2)cc1 was read as PTEN del growth inactive, p97 inhibitor inactive, HCT116 bCat-KO inactive, INS promoter inh inactive and L major viab 62.
`C=CCNC(=O)/C(C#N)=C/c1cc(Br)ccc1OC` gave p97 inhibitor inactive, ROMK primary inactive and L major viab inactive.
For COc1ccc(CCNC(=S)Nc2ccc(OC)cc2)cc1 the results were PTEN del growth inactive, p97 inhibitor inactive, ROMK primary inactive, HCT116 bCat-KO inactive, INS promoter inh inactive and L major viab inactive.
Screening Cc1ccc(C)c(C(=O)CN2C3=NCCCN3c3ccccc32)c1 returned PTEN del growth inactive, p97 inhibitor inactive, HCT116 bCat-KO inactive, INS promoter inh inactive and L major viab 77.9.
For COc1ccc(NC(=O)CN(C)C2CCCCC2)c([N+](=O)[O-])c1 the results were PTEN del growth inactive, p97 inhibitor inactive, HCT116 bCat-KO inactive, INS promoter inh inactive and L major viab inactive.
COc1cc(-c2nnc(SCc3c(F)cccc3Cl)o2)cc(OC)c1OC was read as PTEN del growth inactive, p97 inhibitor inactive, HCT116 bCat-KO inactive, INS promoter inh inactive and L major viab 82.
CCc1ccc(N(C(=O)CCC(=O)Nc2cc(C)on2)C(C(=O)NC2CCCC2)c2ccco2)cc1 (centres undefined) was read as PTEN del growth inactive, p97 inhibitor inactive, ROMK primary inactive, HCT116 bCat-KO inactive, INS promoter inh inactive and L major viab 95.5.
Screening Cc1ccc(N(CC(=O)NC(C)c2ccccc2)S(=O)(=O)c2cccs2)cc1 (centres undefined) returned PTEN del growth inactive, p97 inhibitor inactive, ROMK primary inactive, HCT116 bCat-KO inactive, INS promoter inh inactive and L major viab 89.
Screening O=C(CN(C(=O)CCC(=O)Nc1nccs1)c1ccc(F)c(Cl)c1)NCc1ccco1 returned PTEN del growth inactive, p97 inhibitor inactive, HCT116 bCat-KO inactive and L major viab 90.
`COc1ccc(C(=O)CC(c2ccccc2)S(=O)(=O)c2ccc(C)cc2)cc1` (centres undefined) gave PTEN del growth inactive, p97 inhibitor inactive, ROMK primary inactive, HCT116 bCat-KO inactive, INS promoter inh inactive and L major viab inactive.
For NCCNc1cc(N2CCCC2)ccc1[N+](=O)[O-] the results were p97 inhibitor inactive, ROMK primary inactive, INS promoter inh inactive and L major viab inactive.
`CCOC(=O)c1cnc2c(-c3ccc(F)cc3)cnn2c1C(F)(F)F` gave p97 inhibitor inactive, ROMK primary inactive, INS promoter inh inactive and L major viab 97.
CN1CCN(NC(=S)NC2CCCC2)CC1 was read as p97 inhibitor inactive, ROMK primary inactive and L major viab inactive.
For O=C(c1ccc(Cl)c(S(=O)(=O)Nc2ccc(F)cc2)c1)N1CCN(c2ccccn2)CC1 the results were PTEN del growth inactive, p97 inhibitor inactive, HCT116 bCat-KO inactive, INS promoter inh inactive and L major viab inactive.
CCOC(=O)c1sc2nc(N3CCOCC3)c3c(c2c1N)CCCC3 was read as PTEN del growth inactive, p97 inhibitor inactive, HCT116 bCat-KO inactive, INS promoter inh inactive and L major viab inactive.

Bioassay records as filed in PubChem BioAssay.
